# This is one part of a sample in which hits are shown more often than they occur.
# Tg IFNy HTS: T. gondii growth inhibition under IFN-gamma; Toxoplasma gondii growth in IFN-gamma-treated host cells; hits give low values; activity change, negative = inhibition, % (test concentration not listed); hit rate 3.8% among 69,000; AID 1259416; in the data active means activity change below about -70%, passing the limit was not always enough;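 further: host cells are HeLa cells infected with Toxoplasma gondii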
# An asterisk follows results filed as active; i = inactive.
SMILES,Tg IFNy HTS
COc1ccc(CC(=O)N2CCC3(CC2)Nc2ccc(C)c(C)c2-n2cccc23)cc1OC,33.2
Cc1ccc(C(=O)NCCc2sc(-c3ccc(Cl)cc3)nc2C)cc1,-81.5*
Cc1nc(-c2ccc(Cl)cc2)sc1CCNC(=O)C(=O)Nc1ccc2c(c1)OCO2,-89.8*
Cc1c(F)cccc1NC(=O)CNC(C)(C)Cc1ccc(F)cc1,13.6
Cc1cc(C(=O)N2CCn3c(Cn4cncn4)cnc3C2)c(C)o1,36.1
CCc1nc(-c2ccc(C(=O)N3CCC4(CC3)OCCO4)cc2)cs1,26.5
CCOC(=O)c1c(C)[nH]c(CCC(=O)NCCc2c[nH]c3ccccc23)c1C,i
Cc1ccc(-c2nc(Cn3nnc(-c4nc(-c5ccc(OCC(C)C)cc5)no4)c3C)c(C)o2)cc1,-11.3
COc1cc(N2C[C@H]3COC[C@@]3(COc3ccccn3)C2)ncn1,-60.3
Cc1ccoc1C(=O)N1CCc2ncnc(C3CC3)c2CC1,-9.7
Cc1ccc(Nc2nc(C(=O)Nc3cc(C)cc(C)c3)nc3ccccc23)cc1,-7.0
O=C(CCNc1c(-c2ccc(F)cc2)nc2cnccn12)N1CCC2(CC1)OCCO2,30.3
COc1ccccc1NC(=O)N1C[C@@H]2N[C@H](C1)C2c1ccc(-c2cccc(C#N)c2)cc1 (some centres not stated),-33.1
Cn1c(=O)c2[nH]cnc2n(C)c1=O,111.7
O=S1(=O)CCN(Cc2ccc(NS(=O)(=O)c3ccc(Cl)cc3)cc2)CC1,-92.1*
Cc1ccc(CNC(=O)c2nc(Nc3ccc(F)cc3)c3ccccc3n2)cc1,-32.1
Cc1oc(-c2ccccc2Cl)cc1C(=O)N1CCNC(=O)CC1,-31.4
COc1ccc(Cl)cc1NC(=O)Cn1ncc2c(N3CCN(c4ccccn4)CC3)ncnc21,-91.8*
C=C(C)CN1CCN(Cc2cnn(C3CCCCC3)c2)CC1,-37.0
CN1CC2(CCN(Cc3nccs3)CC2)OCC1=O,-7.1
CC(C)(C)NC(=S)N/N=C1/CCCc2occc21,-95.3*
O=C(Cn1ncc2ccccc2c1=O)Nc1ccc2c(c1)CN(Cc1ccccc1)C2,2.1
C=CCOCc1n[nH]c2c1CN(C1CCOCC1)C2,1.9
O=C(NC(=S)Nc1ccc2c(c1)CCC2)c1ccccc1,-4.7
Cc1[nH]cnc1-c1nccn1Cc1ccc2c(c1)n(C)c(=O)n2C,-0.7
SMILES,Tg IFNy HTS
CCn1cc(C(CNC(=O)Nc2cccc(SC)c2)c2cccnc2)c2ccccc21 (configuration not stated),-110.7*
Cc1ccc(Nc2nc(C(=O)N(C)Cc3ccccc3)nc3ccccc23)cc1,-77.2*
CC(COc1ccccc1)N(CCCl)Cc1ccccc1 (configuration not stated),5.0
COc1ccc(-c2nc(-c3ccc(O)cc3)[nH]c2-c2ccc(OC)cc2)cc1,7.6
COCC(=O)N1CCCC1c1nnn2cc(Nc3cccc(F)c3)ccc12 (configuration not stated),-2.4
O=C(Cc1ccc2c(c1)CCC2)NCCN1CCC(O)(c2ccc(F)cc2)CC1,-75.8*
CC(C)CN1CC2(CCN(C(=O)c3ccc4[nH]ccc4c3)CC2)C2(CCN(C)C2=O)C1 (configuration not stated),88.0
O=C(NC12CC3CC(CC(C3)C1)C2)N1CCC2(CC1)Nc1ccccc1-n1cccc12,157.4
c1ccc(-c2ncn(CC3CNCCO3)c2-c2cc3ccccc3[nH]2)cc1 (configuration not stated),63.7
Cc1ccc2nc(COCC(=O)N3CCOC(C(F)(F)F)C3)[nH]c2c1 (configuration not stated),-0.1
Cc1nc(NC(=O)C(c2ccc(F)cc2)N2CCOCC2)nn1C (configuration not stated),73.5
CCC(C(=O)NCCN1CCCC1)n1c2ccccc2c2cnn(C)c(=O)c21 (configuration not stated),63.3
Cc1nccn1-c1ccccc1CNC1CCC2(CCNCC2)CC1,2.6
CC(=O)N1C2CCN(Cc3nccn3C)CC2C[C@H]1CN(C)C (some centres not stated),34.6
O=C1NCCOc2ccc(S(=O)(=O)NCc3ccco3)cc21,-35.0
O=C(c1ccccc1)c1ccc(O)c(C(c2ccccc2Cl)N2CCCCC2)c1O (configuration not stated),-96.8*
Cc1ccc(Cc2ccccc2C(=O)N2CCn3c(C(N)=O)cnc3C2)cc1,-3.9
CCOc1ccc(C2CCCN2C(=O)c2cc(S(=O)(=O)NC)ccc2F)cc1 (configuration not stated),2.7
O=C(Nc1nc(-c2ccccn2)cs1)c1ccccc1CN1CCCCC1,-14.3
Cc1cccnc1C(Cc1ccsc1)NC(=O)Cc1csc(NS(C)(=O)=O)n1 (configuration not stated),-1.5
CCn1c(=O)c(-c2nc(-c3cccc(Br)c3)no2)c(O)c2ccc(F)cc21,6.6
COC(=O)c1c(NCc2ccc(C(F)(F)F)cc2)c2cc(F)ccc2[nH]c1=O,-64.5
Cc1noc(C)c1NC(=O)Nc1ccc2c(c1)C(=O)N([C@H](C)CO)C[C@H](C)[C@@H](CN(C)S(=O)(=O)c1cccs1)OCCCC[C@H](C)O2,185.4
O=C(O)CCCCCNS(=O)(=O)/C=C/c1ccccc1,-0.5
CCC(C)NC(=O)CN1C(=O)CCc2cc(S(=O)(=O)N3CCC(C)CC3)ccc21 (configuration not stated),-5.8
SMILES,Tg IFNy HTS
Cc1cccc(N2CCN(C(c3ccccc3)c3nnnn3Cc3ccco3)CC2)c1C (configuration not stated),-12.9
CC(C)CCNC(=O)c1nc(Nc2ccccc2)c2ccccc2n1,-46.5
CCC1c2cccn2CCN1CC(=O)NCc1ccc(C(=O)OC)o1 (configuration not stated),-7.8
COc1ccc(N2CCN(C(=O)c3csc(C(=O)NC4CC4)n3)CC2)cc1,-12.7
Cc1c(C2=CCN(S(=O)(=O)c3cccc4cccnc34)CC2)c2ccccc2n1Cc1c(F)cccc1Cl,-57.0
NCCCCCCNS(=O)(=O)c1cccc2ccccc12,3.1
CC(=O)c1ccc(CN2CCC(C(O)CC(C)C)CC2)cc1 (configuration not stated),-8.4
CC(C)(C)c1cc(C2=NNC(O)(C(F)(F)F)C2)c2c(c1)C(C)(C)CC2 (configuration not stated),-100.2*
CCn1c(C2CCN(C(=O)c3cc4c(nc3OC)CCC4)CC2)nn(C)c1=O,17.7
Cc1noc(C)c1NC(=O)Nc1ccc2c(c1)C(=O)N([C@H](C)CO)C[C@@H](C)[C@H](CN(C)S(=O)(=O)c1cccs1)OCCCC[C@@H](C)O2,90.3
CCOC(=O)c1ccc(NC(=O)NCC(c2cccnc2)c2cn(C)c3ccccc23)cc1 (configuration not stated),i
Cc1ccsc1C(=O)N1CC(C(=O)N2CCCC2)C2(CCOCC2)C1 (configuration not stated),0.8
O=C(NCCc1csc(-c2ccc(F)cc2)n1)C(=O)Nc1ccc(F)cc1F,14.4
Cc1oc(-c2ccc(NC(=O)c3ccc4c(c3)OCO4)cc2)nc1Cn1cccn1,-90.6*
COc1cc(NCC(c2cccnc2)N2CCOCC2)ncn1 (configuration not stated),-7.5
COc1cc(C(=O)N2CCC(O)(CN(C)C)C2)ccn1 (configuration not stated),-4.6
Cc1ccc(NCN2C(=O)CSC2=O)c(C)c1,-87.7*
Clc1ccc(OCc2noc(/C=C/c3ccccc3)n2)c(Cl)c1,-40.2
CCCCCCOc1nsnc1C1=CCCN(C)C1,-75.4*
CN(C)CCOc1ccc(-c2nc(-c3ccc4c(c3)CC/C4=N\O)c(-c3ccncc3)[nH]2)cc1,-79.3*
CC(C)NC(=O)N1CCc2nc(N3CCOCC3)nc(N(C)C)c2C1,-0.4
CCC1CN(Cc2cnc(-c3cccs3)nc2)CCN1C(C)C (configuration not stated),0.8
COc1cccc(CN(C)Cc2cc3ccc(F)cc3[nH]c2=O)c1,10.3
Cc1oc(-c2ccccc2)nc1CN1C(=O)CSc2ccc(S(=O)(=O)N3CCCCCC3)cc21,-95.2*
Cc1onc(-c2c(Cl)cccc2Cl)c1-c1nc2cccc(F)c2c(=O)o1,-34.9
CS(=O)(=O)N1CCC2(C=Cc3cc(F)ccc3O2)CC1,9.4
